Experimental data published in PubChem BioAssay AID1159580 (chemical genetic matrix, 2015).
Several values for one entry are separate records, joined by “and”; a condition that tells them apart may be missing. Equal entries are not always repeated. In all, about 5,500 compounds went through this assay and about 2,000 (36%) were called active. Roughly 18% stayed inconclusive and do not appear here. No stated cut-off is given here; in the data, active means normalized growth mostly below about 0.91 (no sharp cut-off); inconclusive means no clear call, values can overlap the other calls; inactive means mostly above about 0.92. This is one part of the list.

Assay: chemical genetic growth profiling, strain panel (AID 1159580);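 further: tested at 20 µM; growth read once vehicle control cultures reached saturation at 30 °C; 1 = growth at the plate median or of vehicle wells; lower values mean less growth of the strain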
Settings: S. cerevisiae deletion strains, growth OD

Measured: normalized growth

COc1cc(-c2coc3cc(O[C@@H]4O[C@H](CO)[C@@H](O)[C@H](O)[C@H]4O)c(OC)c(O)c3c2=O)cc(O)c1OC
inactive: locus YAL021C, strain ccr4, active compounds read low 1.01 | locus YAL026C, strain drs2, active compounds read low 1.01 | locus YAL030W, strain snc1, active compounds read low 0.988 | locus YBL061C, strain skt5, active compounds read low 0.997 | locus YBR009C, strain hhf1, active compounds read low 0.986 | locus YBR021W, strain FUR4, active compounds read low 1.02 | locus YBR023C, strain chs3, active compounds read low 0.989 | locus YBR171W, strain sec66, active compounds read low 0.99 | locus YBR229C, strain ROT2, active compounds read low 0.994 | locus YBR231C, strain swc5, active compounds read low 0.983 | locus YBR279W, strain paf1, active compounds read low 1 | locus YCL011C, strain gbp2, active compounds read low 0.999 | locus YCL016C, strain dcc1, active compounds read low 0.996 | locus YCL029C, strain bik1, active compounds read low 1.01 | locus YCL061C, strain MRC1, active compounds read low 0.994 | locus YCL069W, strain vba3, active compounds read low 1.01 | locus YCR088W, strain abp1, active compounds read low 0.997 | locus YDL005C, strain med2, active compounds read low 0.98 | locus YDL035C, strain GPR1, active compounds read low 1.04 | locus YDL040C, strain nat1, active compounds read low 0.994 | locus YDL074C, strain BRE1, active compounds read low 1.08 | locus YDL101C, strain DUN1, active compounds read low 0.987 | locus YDL185W, strain tfp1, active compounds read low 0.997 | locus YDL192W, strain arf1, active compounds read low 1.02 | locus YDR001C, strain nth1, active compounds read low 1.01 | locus YDR069C, strain doa4, active compounds read low 0.986 | locus YDR101C, strain arx1, active compounds read low 1.03 | locus YDR137W, strain rgp1, active compounds read low 1.02 | locus YDR150W, strain NUM1, active compounds read low 1.02 | locus YDR159W, strain sac3, active compounds read low 0.973 | locus YDR162C, strain NBP2, active compounds read low 1.03 | locus YDR195W, strain ref2 0.939 | locus YDR297W, strain sur2, active compounds read low 1.01 | locus YDR318W, strain mcm21, active compounds read low 1.02 | locus YDR334W, strain swr1, active compounds read low 0.997 | locus YDR335W, strain msn5, active compounds read low 1 | locus YDR388W, active compounds read low 1 | locus YDR392W, strain spt3, active compounds read low 0.874 | locus YDR502C, strain sam2, active compounds read low 1 | locus YEL003W, strain gim4, active compounds read low 0.982 | locus YEL037C, strain rad23, active compounds read low 1.01 | locus YEL061C, strain CIN8 (second series), active compounds read low 1 | locus YEL061C, strain CIN8, active compounds read low 1 | locus YER015W, strain faa2, active compounds read low 1 | locus YER016W, strain bim1, active compounds read low 0.996 | locus YER110C, active compounds read low 0.996 | locus YER111C, strain swi4, active compounds read low 1 | locus YER155C, strain BEM2 (second series), active compounds read low 0.928 | locus YER155C, strain BEM2, active compounds read low 0.991 | locus YER167W, strain BCK2, active compounds read low 0.993 | locus YFR010W, strain ubp6, active compounds read low 0.999 | locus YGL078C, strain dbp3, active compounds read low 0.988 | locus YGL086W, strain mad1, active compounds read low 1 | locus YGL167C, strain pmr1, active compounds read low 0.996 | locus YGL173C, strain kem1, active compounds read low 1 | locus YGL227W, strain vid30, active compounds read low 0.995 | locus YGL240W, strain doc1, active compounds read low 0.961 | locus YGL248W, strain PDE1, active compounds read low 0.982 | locus YGL253W, strain hxk2, active compounds read low 1.02 | locus YGR135W, strain pre9, active compounds read low 0.97 | locus YGR252W, strain gcn5, active compounds read low 0.997 | locus YHR013C, strain ard1, active compounds read low 0.979 | locus YHR027C, strain rpn1, active compounds read low 0.995 | locus YHR030C, strain SLT2, active compounds read low 1.01 | locus YHR079C, strain IRE1 (second series), active compounds read low 1 | locus YHR079C, strain IRE1, active compounds read low 1.01 | locus YHR094C, strain hxt1, active compounds read low 0.993 | locus YHR129C, strain ARP1, active compounds read low 0.999 | locus YHR142W, strain chs7, active compounds read low 1.02 | locus YHR200W, strain rpn10, active compounds read low 1 | locus YIL066C, strain RNR3, active compounds read low 1 | locus YIL073C, strain SPO22, active compounds read low 1.05 | locus YIL125W, strain kgd1, active compounds read low 0.997 | locus YIR030C, strain dcg1, active compounds read low 0.994 | locus YJL092W, strain hpr5, active compounds read low 1 | locus YJL095W, strain BCK1 (second series), active compounds read low 1 | locus YJL095W, strain BCK1, active compounds read low 1.02 and 1.01 | locus YJL115W, strain asf1, active compounds read low 0.993 | locus YJL129C, strain trk1, active compounds read low 1 | locus YJL134W, strain LCB3, active compounds read low 0.992 | locus YJL154C, strain vps35, active compounds read low 0.997 | locus YJL164C, strain tpk1, active compounds read low 1 | locus YJL166W, strain qcr8, active compounds read low 0.991 | locus YJL168C, strain set2, active compounds read low 0.995 | locus YJL187C, strain SWE1 (second series), active compounds read low 0.991 | locus YJR043C, strain POL32, active compounds read low 1.05
